Test results: PubChem BioAssay AID360 (National Center for Advancing Translational Sciences (NCATS), 2006)
Out of some 48,000 compounds screened, about 550 (1.1%) were called active. Inconclusive results (about 4%) are left out. The full list was thinned out, with actives kept by preference. Unmarked numbers belong to inactive results. Rule as the data show it: active = potency below about 15 µM; inconclusive = mostly about 16 µM to 33 µM; inactive = weaker than that.

Target: Lysosomal acid glucosylceramidase (Homo sapiens) (UniProt P04062)
Sequence (P04062 whole entry, looked up): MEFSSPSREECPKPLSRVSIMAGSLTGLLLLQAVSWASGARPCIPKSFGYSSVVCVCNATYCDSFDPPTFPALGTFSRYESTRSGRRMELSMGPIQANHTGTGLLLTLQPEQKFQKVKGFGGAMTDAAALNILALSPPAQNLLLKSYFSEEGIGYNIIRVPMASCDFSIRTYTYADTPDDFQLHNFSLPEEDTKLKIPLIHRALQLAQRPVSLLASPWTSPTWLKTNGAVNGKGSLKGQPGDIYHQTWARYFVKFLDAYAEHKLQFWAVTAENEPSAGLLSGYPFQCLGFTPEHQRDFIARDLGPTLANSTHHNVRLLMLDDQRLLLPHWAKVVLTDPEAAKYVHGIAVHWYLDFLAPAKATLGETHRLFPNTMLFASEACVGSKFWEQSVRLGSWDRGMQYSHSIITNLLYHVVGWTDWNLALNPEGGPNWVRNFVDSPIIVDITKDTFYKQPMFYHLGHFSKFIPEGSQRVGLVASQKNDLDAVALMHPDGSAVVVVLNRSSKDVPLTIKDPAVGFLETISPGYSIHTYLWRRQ
Test: Glucocerebrosidase;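 also: the screen sought inhibitors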
Conditions: purified enzyme, resorufin glucoside fluorescence (screen aimed at inhibitors), 20 min
Procedure, shortened: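 Compounds titrated against 0.2 nM normal enzyme, 30 uM resorufin beta-D-glucopyranoside substrate, citrate/phosphate buffer with taurocholate and tween-20, pH 5.9. Reaction ran 20 min at room temperature; fluorescence (Ex 548/Em 600) gave AC50.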
Potency is read from the fitted curve at half-maximal effect.

SMILES	Potency
CCOC(=O)CNC(=O)CSc1nnc(COc2ccc(Cl)cc2)n1CC	> 76.9 µM
CCOc1ccc(NC(=O)N2CC=C(n3c(=O)[nH]c4ccccc43)CC2)cc1	> 76.9 µM
Cc1nc(SCC(=O)Nc2cc(C)on2)c2c(C)c(C)sc2n1	> 76.9 µM
COc1ccc(C2C3=C(CC(C)(C)CC3=O)Oc3ncn4nc(-c5cccnc5)nc4c32)cc1OC (stereo not given)	> 76.9 µM
O=C(CSc1nnc(-c2ccccc2)o1)N1CCOCC1	> 76.9 µM
Cc1cc(C)c2nc(N3CCCC3)c(C#N)cc2c1	> 76.9 µM
COc1cccc(-c2nnc(N(C)C(=O)c3ccno3)s2)c1	> 76.9 µM
CC1(C)CC(=O)C2=C(C1)NCN(CCCN1CCOCC1)C2	> 76.9 µM
Cc1ccc(F)cc1NC(=O)c1ccc2c(c1)OCO2	> 76.9 µM
COc1ccc(CC(=O)Nc2ccc3c(c2)CCC3)cc1S(=O)(=O)N1CCOCC1	> 76.9 µM
CCNc1nc(N)nc(Oc2ccc(OCC)nn2)n1	> 76.9 µM
CCOC(=O)CSc1nnc(CNc2nc(-c3ccccc3)cs2)n1C	> 76.9 µM
COc1ccc(C(CNC(=O)c2cccnc2SC)N2CCOCC2)cc1 (stereo not given)	15 µM (active)
Cc1ccc(C(C(=O)NCc2ccco2)N(CC2CCCO2)C(=O)Cn2nnc3ccccc32)cc1 (stereo not given)	> 76.9 µM
COc1ccc(N2CCN(Cc3cc(=O)oc4ccc5ccccc5c34)CC2)cc1	5.96 µM (active)
Cc1ccc2c(NC(=O)C3CC3)cccc2n1	> 76.9 µM
Cc1ccc(S(=O)(=O)N2CCN(C(=O)CCC(=O)NC3CCCc4ccccc43)CC2)cc1 (stereo not given)	> 76.9 µM
Cc1nc(SCC(=O)Nc2cc(C)on2)c2c3c(sc2n1)CCCC3	15.3 µM (active)
CC1CCCCN1CC(=O)NCc1ccc2c(c1)OCO2 (stereo not given)	> 76.9 µM
COc1ccc(C2N=C(N)N=C(N)N2c2ccccc2)cc1OC (stereo not given)	> 76.9 µM

SMILES	Potency
CCC(c1nnnn1Cc1ccccc1)N(Cc1cc2cc(OC)ccc2[nH]c1=O)CC1CCCO1 (stereo not given)	> 76.9 µM
O=S(=O)(c1cccc(S(=O)(=O)N2CCC(n3nnc4ccccc43)CC2)c1)N1CCCCC1	10.5 µM (active)
N#CC(C(N)=O)=C1CCC2(CC1)OCCCCO2	> 76.9 µM
Cc1noc(C)c1C(=O)NC(C)c1ccc2c(c1)OCO2 (stereo not given)	> 76.9 µM
O=C(Nc1cnccn1)c1cccnc1	> 76.9 µM
Cc1ccc(S(=O)(=O)N2CCOCC2)cc1C(=O)NCc1ccc(F)cc1	> 76.9 µM
CCc1nnc(NC(=O)C2CCCN2S(=O)(=O)c2ccccc2)s1 (stereo not given)	> 76.9 µM
Cc1ccc(CNC(=O)CCCNC(=O)c2ccc(Cl)cc2)n1C	> 76.9 µM
O=C(NC1CCCCC1)c1ccc2c(=O)n(CC3CCCO3)c(=O)[nH]c2c1 (stereo not given)	6.37 µM (active)
Cc1nc(NC(CC(C)C)C(=O)O)c2nc(C)oc2n1 (stereo not given)	> 76.9 µM
CC(=O)Nc1ccc(S(=O)(=O)NCCc2ccccc2)cc1	> 76.9 µM
CCc1nnc(NS(=O)(=O)c2ccc(NS(=O)(=O)c3ccccc3)cc2)s1	> 76.9 µM
CCC(c1nnnn1Cc1ccco1)N(CCc1ccccc1)Cc1cc2ccc(OC)cc2[nH]c1=O (stereo not given)	14.2 µM (active)
O=S(=O)(c1cccc(-c2nnc(SC(F)F)n2-c2ccccc2)c1)N1CCCCC1	> 76.9 µM
CC(C)N(C(=O)Cn1c(SCC(=O)N2CCN(c3ccccc3)CC2)nc2ccccc21)C(C)C	> 76.9 µM
CCN1C(=O)/C(=C\N2CCN(c3cccc(Cl)c3)CC2)SC1=S	7.83 µM (active)
CCOc1ccccc1C(=O)NCCCn1ccnc1	> 76.9 µM
O=c1ccc2cc(S(=O)(=O)N3CCN(c4ccccc4)CC3)ccc2o1	> 76.9 µM
CCCC(=O)Nc1ccc(C(=O)NCCCn2ccnc2)cc1	6.73 µM (active)
CC1CCN(C(=O)Cn2cc(C(=O)c3ccco3)c3ccccc32)CC1	12.7 µM (active)

SMILES	Potency
CCN(CC)CCN1C(=O)C(=O)/C(=C(/O)c2ccc(OC)c(OC)c2)C1c1ccccn1 (stereo not given)	> 76.9 µM
C/C(O)=C\c1nc(=O)c2c(C)cc(C)nc2n1-c1ccccc1	> 76.9 µM
O=C(CN1CCN(c2nc(-c3ccccc3)cs2)CC1)NCc1ccc2c(c1)OCO2	> 76.9 µM
Cn1c(=O)[nH]c(=O)c2c1nc(N1CCCCCC1)n2CC(=O)c1ccccc1	> 76.9 µM
CCCCC(=O)Nc1ccc2c(c1)OCCO2	> 76.9 µM
COc1ccc(-n2nnnc2SCC(=O)c2ccc(OC)c(OC)c2)cc1	> 76.9 µM
Cc1cc(C(=O)COC(=O)CCCN2C(=O)c3ccccc3C2=O)c(C)n1C	> 76.9 µM
CCOC(=O)c1c(C)nc(-c2ccccc2)nc1NC(=O)C(C)C	> 76.9 µM
CCOC(=O)c1c(C)[nH]c(C(=O)NCc2ccccc2OC)c1C	> 76.9 µM
CC1(C)CC(=O)C=C(NCCCN2CCCC2=O)C1	> 76.9 µM
CCOc1ccc(CNC(=O)C2CCC(=O)N2C2CCCC2)cc1OC (stereo not given)	> 76.9 µM
CC(C)c1nc2oc3c(N4CCN(C)CC4)ncnc3c2c2c1CCC2	8.51 µM (active)
CC(Oc1ccc(Cl)cc1)C(=O)Nc1ncccn1 (stereo not given)	> 76.9 µM
Cc1ccc(NC(=O)Cn2nc(C)c3ccccc3c2=O)c(C)c1	> 76.9 µM
CC1(C)CC(CCC(=O)Nc2ccccc2Cl)C(=O)O1 (stereo not given)	> 76.9 µM
CCOc1cc(C2C(C(=O)OC)=CN(C3CCCC3)C=C2C(=O)OC)cc(Br)c1O	6.06 µM (active)
O=C(O)C1CCCN1S(=O)(=O)c1ccc2c(c1)CCC2 (stereo not given)	> 76.9 µM
CCN(CC)S(=O)(=O)N1CCC(C(=O)NC(C)CCc2ccccc2)CC1 (stereo not given)	> 76.9 µM
CCOC(=O)c1sc(N(Cc2ccccc2)C(=O)CN2C(=O)CN(C)C2=O)nc1C	> 76.9 µM
O=c1c2cc3c(=O)n(CC4CCCO4)c(=O)c3cc2c(=O)n1CC1CCCO1 (stereo not given)	> 76.9 µM
